Calls of active or inactive are those of the source. How the source made its calls: active means hit-call score of the fitted dose curve at least 0.9, where 1 is the maximum; inactive means score below 0.9.
Columns and labels:
Settings in all cases: mRNA level, 48 h; actives raise or lower the signal
[1] = read-out: ATP-citrate lyase (ACLY), ACLY (gene 47); experiment: LTEA_HepaRG_ACLY: Life Technologies and Expression Analysis (LTEA) Assay for ATP-citrate lyase (ACLY) using HepaRG (AID 2283466)
Procedure, shortened: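 Differentiated human HepaRG cells in serum-free induction medium exposed 48 h, in duplicate, to eight half-log concentrations from 100 uM top in 0.5% DMSO; ACLY mRNA measured by qRT-PCR, normalized to ACTB, GAPDH, POLR2A, fitted bidirectionally versus DMSO.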

[2] = read-out: Peroxisomal acyl-coenzyme A oxidase 1 (ACOX1) gene, ACOX1 (gene 51); experiment: LTEA_HepaRG_ACOX1: Life Technologies and Expression Analysis (LTEA) Assay for Peroxisomal acyl-coenzyme A oxidase 1 (ACOX1) gene using HepaRG (AID 2283467)
Procedure, shortened: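 Differentiated human HepaRG cells were exposed in duplicate for 48 h in serum-free induction medium to eight half-log concentrations up to 100 uM in 0.5% DMSO. ACOX1 mRNA was then quantified by TaqMan qRT-PCR, normalized to ACTB, GAPDH and POLR2A.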

[3] = read-out: Alkaline Phosphatase, Placental (ALPP) gene, ALPP (gene 250); experiment: LTEA_HepaRG_ALPP: Life Technologies and Expression Analysis (LTEA) Assay for Alkaline Phosphatase, Placental (ALPP) gene using HepaRG (AID 2283468)
Procedure, shortened: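 Differentiated human HepaRG cells were plated and cultured 48 h, then exposed in duplicate for 48 h in serum-free induction medium to eight half-log concentrations from 100 uM in 0.5% DMSO. ALPP mRNA was measured by TaqMan qRT-PCR, normalized to ACTB, GAPDH, POLR2A.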

[4] = read-out: Bcl-2 (BAD) gene, BAD (gene 572); experiment: LTEA_HepaRG_BAD: Life Technologies and Expression Analysis (LTEA) Assay for Bcl-2 (BAD) gene using HepaRG (AID 2283469)
Procedure, shortened: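 Differentiated human HepaRG cells in serum-free induction medium were exposed in duplicate for 48 h to eight concentrations (top 100 uM, half-log steps, 0.5% DMSO). BAD mRNA was quantified by qRT-PCR normalised to ACTB, GAPDH and POLR2A, with bidirectional fitting versus DMSO.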

[5] = read-out: Bcl-2 (BAX) gene, BAX (gene 581); experiment: LTEA_HepaRG_BAX: Life Technologies and Expression Analysis (LTEA) Assay for Bcl-2 (BAX) gene using HepaRG (AID 2283470)
Procedure, shortened: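 Concentration-response endpoint fitted in both directions relative to 0.5% DMSO vehicle. Human HepaRG cultures receive test chemicals for 48 h at up to 100 uM; BAX mRNA is quantified by qRT-PCR against housekeeping genes.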

[6] = read-out: adenosine kinase (ADK) gene, ADK (gene 132); experiment: LTEA_HepaRG_ADK: Life Technologies and Expression Analysis (LTEA) Assay for adenosine kinase (ADK) gene using HepaRG (AID 2283471)
Procedure, shortened: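 HepaRG (human liver), 48 h chemical exposure, 8-pt half-log series, top 100 uM, 0.5% DMSO vehicle. Readout: ADK mRNA by qRT-PCR vs housekeeping genes; bidirectional curve fit relative to DMSO baseline.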

[7] = read-out: Alpha-fetoprotein (AFP) gene, AFP (gene 174); experiment: LTEA_HepaRG_AFP: Life Technologies and Expression Analysis (LTEA) Assay for Alpha-fetoprotein (AFP) gene using HepaRG (AID 2283472)
Procedure, shortened: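 After a 48 h plating period, cells are moved to serum-free induction medium and dosed in duplicate (100 uM maximum, half-log dilutions, 0.5% DMSO) for another 48 h. Total RNA goes to TaqMan qRT-PCR; AFP signal is housekeeping-normalized.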

BCL2L11 (gene 10018) = experiment: LTEA_HepaRG_BCL2L11: Life Technologies and Expression Analysis (LTEA) Assay for Bcl-2 (BCL2L11) gene using HepaRG (AID 2283473)
Procedure, shortened: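 Differentiated human HepaRG cells in serum-free induction medium were exposed in duplicate for 48 h to eight concentrations (top 100 uM, half-log steps, 0.5% DMSO). BCL2L11 mRNA was quantified by TaqMan qRT-PCR, normalized to ACTB/GAPDH/POLR2A, bidirectional fit versus DMSO.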

[8] = read-out: Apolipoprotein A-V (APOA5) gene, APOA5 (gene 116519); experiment: LTEA_HepaRG_APOA5: Life Technologies and Expression Analysis (LTEA) Assay for Apolipoprotein A-V (APOA5) gene using HepaRG (AID 2283474)
Procedure, shortened: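 Differentiated human HepaRG cells were exposed in duplicate for 48 h to eight half-log concentrations from 100 uM in 0.5% DMSO. APOA5 mRNA was quantified by TaqMan qRT-PCR, normalized to ACTB, GAPDH and POLR2A, and fitted bidirectionally against DMSO.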

[9] = read-out: Apoptosis regulator Bcl-2 (Homo sapiens) (UniProt P10415); experiment: LTEA_HepaRG_BCL2: Life Technologies and Expression Analysis (LTEA) Assay for Bcl-2 gene using HepaRG (AID 2283475)
Procedure, shortened: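 Expression change of BCL2 mRNA in HepaRG after 48 h dosing, quantified by TaqMan qRT-PCR against three endogenous controls. Concentration-response used eight points up to 100 uM, vehicle 0.5% DMSO.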

Chain of Apoptosis regulator Bcl-2 (Homo sapiens) (P10415 whole entry, looked up): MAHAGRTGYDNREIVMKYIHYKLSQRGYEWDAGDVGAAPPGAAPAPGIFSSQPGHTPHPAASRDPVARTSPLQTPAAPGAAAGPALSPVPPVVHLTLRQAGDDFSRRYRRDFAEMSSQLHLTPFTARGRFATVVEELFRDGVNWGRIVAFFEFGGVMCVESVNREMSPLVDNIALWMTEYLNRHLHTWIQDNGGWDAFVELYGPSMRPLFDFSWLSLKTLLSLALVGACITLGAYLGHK

SMILES | outcome [1] | outcome [2] | outcome [3] | outcome [4] | outcome [5] | outcome [6] | outcome [7] | outcome (BCL2L11 (gene 10018)) | outcome [8] | outcome [9] | AC50 [7] | AC50 [5] | AC50 [2] | AC50 [3] | AC50 [8] | AC50 [9]
[As]#[In] | inactive | inactive | inactive | inactive | inactive | inactive | inactive | inactive | inactive | inactive |  |  |  |  |  | 
Oc1ccc2ccc3cccc4ccc1c2c34 | inactive | inactive | inactive | inactive | inactive | inactive | inactive |  | inactive |  |  |  |  |  |  | 
CC(C)(C)OOC(C)(C)CCC(C)(C)OOC(C)(C)C | inactive | inactive | inactive | inactive | inactive | inactive | inactive | inactive |  | inactive |  |  |  |  |  | 
CC(C)(C)OOC(=O)c1ccccc1 | inactive | inactive | inactive | inactive | inactive | inactive | inactive | inactive | inactive | inactive |  |  |  |  |  | 
CCNS(=O)(=O)C(F)(F)C(F)(F)C(F)(F)C(F)(F)C(F)(F)C(F)(F)C(F)(F)C(F)(F)F | inactive | inactive | inactive | inactive | inactive | inactive |  | inactive |  | inactive | 65.2 µM (active) |  |  |  |  | 
OCCOCCO | inactive | inactive | inactive | inactive | inactive | inactive | inactive | inactive | inactive | inactive |  |  |  |  |  | 
CCCCOC(=O)c1ccccc1C(=O)OCc1ccccc1 | inactive | inactive | inactive | inactive | inactive | inactive | inactive | inactive | inactive |  |  |  |  |  |  | 
COC(=O)Nc1nc2ccccc2[nH]1 | inactive | inactive | inactive | inactive | inactive | inactive | inactive | inactive |  | inactive |  |  |  |  |  | 
[O-][Cl+]O | inactive | inactive | inactive | inactive | inactive | inactive | inactive |  | inactive |  |  |  |  |  |  | 
O=P(OCCCl)(OCCCl)OCCCl | inactive | inactive | inactive | inactive |  | inactive | inactive | inactive |  | inactive |  | 9.92 µM (active) |  |  |  | 
Brc1ccc(Oc2ccccc2)cc1 | inactive | inactive | inactive | inactive | inactive | inactive | inactive | inactive |  | inactive |  |  |  |  |  | 
CNC(=O)Oc1cccc2c1OC(C)(C)C2 | inactive | inactive | inactive | inactive | inactive | inactive |  | inactive | inactive |  | 9.92 µM (active) |  |  |  |  | 
OCCCl | inactive | inactive | inactive | inactive | inactive | inactive | inactive | inactive |  | inactive |  |  |  |  |  | 
CCN(CC)CCO | inactive | inactive | inactive | inactive | inactive | inactive | inactive |  |  | inactive |  |  |  |  |  | 
CCOC(=O)[C@]1(c2ccccc2)Oc2ccccc2[C@@H]1N | inactive |  |  | inactive |  | inactive | inactive |  |  |  |  | 75.7 µM (active) | 87.5 µM (active) | 50 µM (active) | 83.3 µM (active) | 88.7 µM (active)
c1ccc2c(c1)-c1cccc3cccc-2c13 | inactive | inactive | inactive | inactive | inactive | inactive | inactive |  |  | inactive |  |  |  |  |  | 
N#CC(Br)Br | inactive | inactive | inactive | inactive | inactive | inactive | inactive |  |  | inactive |  |  |  |  |  | 
Nc1ccc(Oc2ccc(N)cc2)cc1 | inactive | inactive | inactive | inactive | inactive | inactive | inactive |  |  | inactive |  |  |  |  |  | 
CC(C)(O)c1cnn2c(-c3ccc(F)c(-c4c(F)cccc4C#N)c3)cnc2n1 | inactive |  | inactive | inactive | inactive | inactive |  |  | inactive | inactive | 12.7 µM (active) |  | 0.00316 µM (active) |  |  | 
CS(=O)(=O)NC(=O)c1cc(Oc2ccc(C(F)(F)F)cc2Cl)ccc1[N+](=O)[O-] | inactive | inactive | inactive | inactive | inactive | inactive | inactive |  |  | inactive |  |  |  |  |  | 

Source: PubChem BioAssay (EPA / NIEHS)
